# Laboratory results as given in the supplement of paper PMC8728848.
# Many of the other results were omitted from the sample, so the strongest signals are more common in it than they were.
# B1: PGP3 (Chlamydia trachomatis), P0CE18 (protein)
# chain: MGNSGFYLYNTQNCVFADNIKVGQMTEPLKDQQIILGTTSTPVAAKMTASDGISLTVSNNPSTNASITIGLDAEKAYQLILEKLGDQILGGIADTIVDSTVQDILDKITTDPSLGLLKAFNNFPITNKIQCNGLFTPRNIETLLGGTEIGKFTVTPKSSGSMFLVSADIIASRMEGGVVLALVREGDSKPYAISYGYSSGVPNLCSLRTRIINTGLTPTTYSLRVGGLESGVVWVNALSNGNDILGITNTSNVSFLEVIPQTNA
# Assays:
# Experiment in all cases: glycan array binding signal (z-score within array); higher = stronger binding
# Details in all cases: glycan notation: IUPAC condensed, linker removed
# [1] = target: Fuc(a1-2)Gal(b1-3)GlcNAc(b1-3)[Gal(b1-4)GlcNAc(b1-6)]Gal(b1-4)Glc
# How it was run: (§1)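 The binding signal is a Z-score computed within each array. Data were drawn from 3228 arrays in the Consortium for Functional Glycomics database, restricted to those with a known protein sequence. Scores were averaged over arrays of the same protein sequence at different concentrations or buffers, and over linkers, and negative values can be taken as non-binding.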
# [2] = target: Fuc(a1-2)Gal(b1-3)[Fuc(a1-4)]GlcNAc(b1-3)[Fuc(a1-3)[Gal(b1-4)]GlcNAc(b1-6)]Gal(b1-4)Glc
# How it was run: as §1
# [3] = target: Fuc(a1-2)Gal(b1-4)GlcNAc(b1-2)Man(a1-3)[Fuc(a1-2)Gal(b1-4)GlcNAc(b1-2)Man(a1-6)]Man(b1-4)GlcNAc(b1-4)GlcNAc
# How it was run: as §1
# [4] = target: Fuc(a1-2)Gal(b1-4)GlcNAc(b1-2)[Fuc(a1-2)Gal(b1-4)GlcNAc(b1-4)]Man(a1-3)[Fuc(a1-2)Gal(b1-4)GlcNAc(b1-2)Man(a1-6)]Man(b1-4)GlcNAc(b1-4)GlcNAc
# How it was run: as §1
# [5] = target: Fuc(a1-2)[Gal(a1-3)]Gal(b1-3)GlcNAc(b1-2)Man(a1-3)[Fuc(a1-2)[Gal(a1-3)]Gal(b1-3)GlcNAc(b1-2)Man(a1-6)]Man(b1-4)GlcNAc(b1-4)GlcNAc
# How it was run: as §1
# [6] = target: Fuc(a1-2)[Gal(a1-3)]Gal(b1-3)GlcNAc(b1-2)Man(a1-3)[Fuc(a1-2)[Gal(a1-3)]Gal(b1-3)GlcNAc(b1-2)Man(a1-6)]Man(b1-4)GlcNAc(b1-4)[Fuc(a1-6)]GlcNAc
# How it was run: as §1
# [7] = target: Fuc(a1-2)[Gal(a1-3)]Gal(b1-4)GlcNAc
# How it was run: as §1
# [8] = target: Fuc(a1-2)[Gal(a1-4)]Gal(b1-4)GlcNAc
# How it was run: as §1
# [9] = target: Fuc(a1-2)[GalNAc(a1-3)]Gal(b1-3)GlcNAc
# How it was run: as §1
# [10] = target: Fuc(a1-2)[GalNAc(a1-3)]Gal(b1-3)GlcNAc(b1-3)GalNAc
# How it was run: as §1
# [11] = target: Fuc(a1-2)[GalNAc(a1-3)]Gal(b1-4)GlcNAc(b1-3)Gal(b1-4)GlcNAc
# How it was run: as §1
# [12] = target: Fuc(a1-3)[Gal(b1-4)]GlcNAc(b1-2)Man(a1-3)[Fuc(a1-3)[Gal(b1-4)]GlcNAc(b1-2)Man(a1-6)]Man(b1-4)GlcNAc(b1-4)GlcNAc
# How it was run: as §1
# [13] = target: Fuc(a1-3)[Gal(b1-4)]GlcNAc(b1-2)Man(a1-3)[Fuc(a1-3)[Gal(b1-4)]GlcNAc(b1-2)Man(a1-6)]Man(b1-4)GlcNAc(b1-4)[Fuc(a1-6)]GlcNAc
# How it was run: as §1
# [14] = target: Gal(a1-3)Gal(b1-4)[Fuc(a1-3)]GlcNAc
# How it was run: as §1
# [15] = target: Gal(a1-4)Gal(b1-3)GlcNAc(b1-2)Man(a1-3)[Gal(a1-4)Gal(b1-3)GlcNAc(b1-2)Man(a1-6)]Man(b1-4)GlcNAc(b1-4)GlcNAc
# How it was run: as §1
# [16] = target: Gal(a1-4)Gal(b1-4)GlcNAc(b1-3)Gal(b1-4)Glc
# How it was run: as §1
# Gal(b1-2)Gal = target: Gal(b1-2)Gal
# How it was run: as §1
# [17] = target: Gal(b1-4)GlcNAc(b1-2)Man(a1-3)[Gal(b1-4)GlcNAc(b1-2)][GlcNAc(b1-4)]Man(b1-4)GlcNAc(b1-4)GlcNAc
# How it was run: as §1
# [18] = target: Gal(b1-4)GlcNAc(b1-3)Gal(b1-4)Glc
# How it was run: as §1
# [19] = target: Gal(b1-4)GlcNAc(b1-3)Gal(b1-4)[Fuc(a1-3)]GlcNAc(b1-3)Gal(b1-4)[Fuc(a1-3)]GlcNAc
# How it was run: as §1
# Gal3S(b1-4)Glc = target: Gal3S(b1-4)Glc
# How it was run: as §1
# [20] = target: GalNAc(a1-3)GalNAc(b1-3)Gal(a1-4)Gal(b1-4)Glc
# How it was run: as §1
# [21] = target: GalNAc(b1-3)Gal(a1-6)Gal(b1-4)Glc
# How it was run: as §1
# GalNAc(b1-6)GalNAc = target: GalNAc(b1-6)GalNAc
# How it was run: as §1
# [22] = target: Glc(a1-4)Glc(a1-4)Glc(a1-4)Glc
# How it was run: as §1
# [23] = target: GlcNAc(a1-4)Gal(b1-4)GlcNAc(b1-3)Gal(b1-4)GlcNAc
# How it was run: as §1
# GlcNAc(b1-4)GlcNAc = target: GlcNAc(b1-4)GlcNAc
# How it was run: as §1
# [24] = target: GlcNAc(b1-4)GlcNAc(b1-4)GlcNAc(b1-4)GlcNAc(b1-4)GlcNAc
# How it was run: as §1
# Kdn(a2-3)Gal(b1-4)GlcNAc = target: Kdn(a2-3)Gal(b1-4)GlcNAc
# How it was run: as §1
# [25] = target: Kdn(a2-3)Gal(b1-4)[Fuc(a1-3)]GlcNAc
# How it was run: as §1
# [26] = target: Man(a1-2)Man(a1-3)[Man(a1-2)Man(a1-6)]Man
# How it was run: as §1
# [27] = target: Man(a1-2)Man(a1-6)[Man(a1-3)]Man(a1-6)[Man(a1-2)Man(a1-2)Man(a1-3)]Man
# How it was run: as §1
# Man(a1-3)[Man(a1-6)]Man = target: Man(a1-3)[Man(a1-6)]Man
# How it was run: as §1
# [28] = target: Man(a1-3)[Man(a1-6)]Man(a1-6)[Man(a1-3)]Man
# How it was run: as §1
# Neu5Ac(a2-3)Gal = target: Neu5Ac(a2-3)Gal
# How it was run: as §1
# [29] = target: Neu5Ac(a2-3)Gal6S(b1-4)GlcNAc
# How it was run: as §1
# [30] = target: Neu5Ac(a2-6)GlcNAc(b1-4)GlcNAc
# How it was run: as §1
# [31] = target: Neu5Ac(a2-8)Neu5Ac(a2-8)Neu5Ac
# How it was run: as §1
# [32] = target: Neu5Ac(a2-8)Neu5Ac(a2-8)Neu5Ac(a2-3)Gal(b1-4)Glc
# How it was run: as §1
# [33] = target: Neu5Ac9Ac(a2-3)Gal(b1-3)GlcNAc
# How it was run: as §1
# [34] = target: Neu5Gc(b2-6)Gal(b1-4)GlcNAc
# How it was run: as §1
binder,measurement,setting,value
B1,glycan array binding signal (z-score),[1],0.289
same,glycan array binding signal (z-score),[2],-0.443
same,glycan array binding signal (z-score),[3],-0.053
same,glycan array binding signal (z-score),[4],2.62
same,glycan array binding signal (z-score),[5],5.67
same,glycan array binding signal (z-score),[6],0.251
same,glycan array binding signal (z-score),[7],-1.17
same,glycan array binding signal (z-score),[8],-0.649
same,glycan array binding signal (z-score),[9],0.499
same,glycan array binding signal (z-score),[10],2.46
same,glycan array binding signal (z-score),[11],0.028
same,glycan array binding signal (z-score),[12],2.78
same,glycan array binding signal (z-score),[13],-0.169
same,glycan array binding signal (z-score),[14],-0.404
same,glycan array binding signal (z-score),[15],3.06
same,glycan array binding signal (z-score),[16],-0.099
same,glycan array binding signal (z-score),Gal(b1-2)Gal,0.34
same,glycan array binding signal (z-score),[17],1.19
same,glycan array binding signal (z-score),[18],-0.67
same,glycan array binding signal (z-score),[19],0.322
same,glycan array binding signal (z-score),Gal3S(b1-4)Glc,-0.636
same,glycan array binding signal (z-score),[20],1.04
same,glycan array binding signal (z-score),[21],2.89
same,glycan array binding signal (z-score),GalNAc(b1-6)GalNAc,0.114
same,glycan array binding signal (z-score),[22],0.478
same,glycan array binding signal (z-score),[23],1.53
same,glycan array binding signal (z-score),GlcNAc(b1-4)GlcNAc,0.682
same,glycan array binding signal (z-score),[24],1.18
same,glycan array binding signal (z-score),Kdn(a2-3)Gal(b1-4)GlcNAc,1.53
same,glycan array binding signal (z-score),[25],0.816
same,glycan array binding signal (z-score),[26],0.09
same,glycan array binding signal (z-score),[27],0.585
same,glycan array binding signal (z-score),Man(a1-3)[Man(a1-6)]Man,-0.232
same,glycan array binding signal (z-score),[28],0.157
same,glycan array binding signal (z-score),Neu5Ac(a2-3)Gal,0.478
same,glycan array binding signal (z-score),[29],2.5
same,glycan array binding signal (z-score),[30],-1.37
same,glycan array binding signal (z-score),[31],1.11
same,glycan array binding signal (z-score),[32],2.79
same,glycan array binding signal (z-score),[33],2.73
same,glycan array binding signal (z-score),[34],-1.1
